According to PubChem BioAssay (NCATS):
Results filed as inconclusive are left out. The source made the active and inactive calls. Unless noted, the call rests on the fitted dose curve; in most records, active means well fitted curve in the direction sought with a large enough effect; inconclusive means small, poorly fitted or top-dose-only effect, or another doubt; inactive means no such curve, though single readings can be large; an effect the other way counts as inactive or inconclusive.

Legend:
[1] = qHTS assay for small molecule disruptors of the mitochondrial membrane potential - 1 hr assay (AID 651754; calls by dose curve; further: on the % scale 0 is the no-effect control and ±100 the full control effect; nearly all actives have a fitted effect of over 35% in size)
How it was run: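 HepG2 cells, attached overnight at 37C, were exposed to compound or DMSO vehicle for 1 hr at 37C, 5% CO2, then stained with Mito-MPS dye for 30 min. Red aggregate versus green monomer fluorescence reports membrane potential.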

[2] = qHTS assay for small molecule disruptors of the mitochondrial membrane potential - 5 hr assay (AID 651755; calls by dose curve; further: on the % scale 0 is the no-effect control and ±100 the full control effect; nearly all actives have a fitted effect of over 40% in size)
How it was run: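 HepG2 cells (2,000/well), attached overnight, exposed to compound 5 hr at 37C, then Mito-MPS dye 30 min. Fluorescence read for monomers (490/535 nm) and aggregates (540/590 nm).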

[3] = target: Tumor necrosis factor (Homo sapiens) (UniProt P01375); assay: qHTS assay to identify small molecules that stimulate Tumor Necrosis Factor-alpha (TNF-alpha) secretion (AID 651757; active means well fitted curve in the direction sought with a large enough effect in the signal ratio; the % refers to the signal ratio; further: 0% is about no effect)
How it was run: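 THP-1 cells were exposed to compounds for 17 hrs at 37 C, after which secreted TNF-alpha was measured by homogeneous HTRF (TR-FRET) using cryptate- and XL665-labeled anti-TNF-alpha antibodies, read after 3 hr at room temperature.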

[4] = qHTS assay for environmental chemicals that activate the Aryl hydrocarbon Receptor (AhR) signaling pathway (AID 651777); conditions: 1A2-DRE human hepatoma cells, luciferase, 24 h; activation: hits give high values; further: % of control where 0% means no effect; nearly all actives have a fitted effect of over 15% in size
How it was run: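 Following a 24 hr incubation with test chemicals at 37 C and 5% CO2, 1A2-DRE human hepatoma cells received One-Glo reagent; after 30 min at room temperature, luciferase output reflected CYP1A2 induction via AhR.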

[5] = target: Peroxisome proliferator-activated receptor alpha (Homo sapiens) (UniProt Q07869); assay: qHTS assay for small molecule agonists of the peroxisome proliferator-activated receptor alpha (PPARalpha) signaling pathway (AID 651778); conditions: PathHunter PPARalpha complementation, chemiluminescence, 6 h; hits give high values; further: % of control where 0% means no effect
How it was run: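 Enzyme-fragment complementation assay in which ligand-bound PPARalpha translocates and forms an active enzyme that generates chemiluminescence. Cells were plated overnight, exposed to compound for 6 hr at 37 C, and then given detection reagent for 60 min at room temperature.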

[6] = target: Nuclear receptor ROR-gamma (Homo sapiens) (UniProt P51449); assay: qHTS assay for small molecule antagonists of the retinoid-related orphan receptor gamma (ROR-gamma) signaling pathway (AID 651802); further: series mostly up to about 92 µM; on the % scale 0 is the no-effect control and ±100 the full control effect; nearly all actives have a fitted effect of over 60% in size
How it was run: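 CHO cells carrying TET-inducible ROR-gamma and an ROR response element–luciferase reporter were exposed to compound, then induced with doxycycline. After 16hr at 37C, luminescence was read; lower signal indicates antagonism.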

[7] = qHTS assay for small molecule agonists of the antioxidant response element (ARE) signaling pathway measured by Nrf2-dependant transcriptional activity (AID 720636; active means well fitted curve in the direction sought with a large enough effect in the repeat runs; an effect the other way counts as inactive or inconclusive;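 further: HepG2 cells with an ARE-driven luciferase reporter; % of control where 0% means no effect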)
How it was run: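 ONE-Glo luminescence, read 30 min after reagent addition at room temperature, reflected ARE reporter activity in HepG2 cells that had been incubated with compound for 16 hr at 37 C in 1% dialyzed FBS.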

[8] = qHTS assay for small molecule antagonists of the retinoid-related orphan receptor gamma (ROR-gamma) signaling pathway - cell viability counter screen (AID 720652; active means well fitted curve in the direction sought with a large enough effect in the repeat runs; an effect the other way counts as inactive or inconclusive;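 further: series mostly up to about 92 µM; compound exposure lasted 16 hr before ATP read; on the % scale 0 is the no-effect control and ±100 the full control effect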)
How it was run: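 Counter screen in CHO cells carrying TET-inducible ROR-gamma and an ROR response element-luciferase reporter; cells plated 5 hr, compound pinned, doxycycline added, then 16 hr at 37 C. Viability read as intracellular ATP by CellTiter-Glo luminescence.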

[9] = qHTS assay for small molecule agonists of the antioxidant response element (ARE) signaling pathway measured by Nrf2-dependant transcriptional activity - cell viability counter screen (AID 720653; active means well fitted curve in the direction sought with a large enough effect in the repeat runs; an effect the other way counts as inactive or inconclusive; further: on the % scale 0 is the no-effect control and ±100 the full control effect); conditions: ARE-bla HepG2 viability, CellTiter-Glo ATP luminescence, 16 h; hits give low values
How it was run: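 ARE-bla HepG2 cells treated with compounds for 16 h at 37C; this counter screen measures viability as intracellular ATP by CellTiter-Glo luminescence after 30 min at room temperature.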

[10] = qHTS assay for cell viability of HEK293 cells (AID 743288); conditions: ATP luminescence (CellTiter-Glo), 18 h, hits give low values; further: on the % scale 0 is the no-effect control and ±100 the full control effect; nearly all actives have a fitted effect of over 50% in size
How it was run: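 Luminescent ATP quantitation served as the viability read-out. Cells (parental HEK293, 2,000/well) received compounds after at least 5 h at 37 C and were exposed for 18 h before a 30 min room-temperature reagent step.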

[11] = qHTS assay for cell viability of the p53RE-bla HCT-116 cell line (AID 743292); further: on the % scale 0 is the no-effect control and ±100 the full control effect; nearly all actives have a fitted effect of over 55% in size
How it was run: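 After plating at 4,000 cells per well and a 5 h rest at 37 C, HCT-116 cells carrying p53RE-bla received test chemicals in DMSO. Sixteen hours later at 37 C, CellTiter-Glo was added and luminescence recorded following 30 min at room temperature.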

[12] = target: Nuclear receptor subfamily 1 group I member 2 (Rattus norvegicus) (UniProt Q9R1A7); assay: qHTS assay for small molecule activators of the rat pregnane X receptor (rPXR) signaling pathway (AID 651751; call rule not given here; further: 0% is about no effect); conditions: rPXR reporter cells, luciferase (One-Glo), 24 h
[13] = qHTS assay for small molecule activators of the human pregnane X receptor (PXR) signaling pathway (AID 720659; call rule not given here; further: 0% is about no effect)

Peroxisome proliferator-activated receptor alpha (Homo sapiens), sequence (Q07869 whole entry, looked up, the tested form may be a part): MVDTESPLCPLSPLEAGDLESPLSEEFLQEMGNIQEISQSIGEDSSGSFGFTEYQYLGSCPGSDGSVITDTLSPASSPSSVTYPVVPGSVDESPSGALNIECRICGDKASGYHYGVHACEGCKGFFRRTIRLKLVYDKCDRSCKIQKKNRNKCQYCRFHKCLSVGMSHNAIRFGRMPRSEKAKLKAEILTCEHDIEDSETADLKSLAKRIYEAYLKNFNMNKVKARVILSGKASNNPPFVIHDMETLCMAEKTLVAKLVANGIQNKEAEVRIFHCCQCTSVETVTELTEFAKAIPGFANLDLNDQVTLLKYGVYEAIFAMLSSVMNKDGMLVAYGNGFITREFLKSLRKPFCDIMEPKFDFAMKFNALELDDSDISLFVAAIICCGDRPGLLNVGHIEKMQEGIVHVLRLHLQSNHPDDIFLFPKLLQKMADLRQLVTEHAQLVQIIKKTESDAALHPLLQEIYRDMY
Nuclear receptor ROR-gamma (Homo sapiens), sequence (P51449 whole entry, looked up): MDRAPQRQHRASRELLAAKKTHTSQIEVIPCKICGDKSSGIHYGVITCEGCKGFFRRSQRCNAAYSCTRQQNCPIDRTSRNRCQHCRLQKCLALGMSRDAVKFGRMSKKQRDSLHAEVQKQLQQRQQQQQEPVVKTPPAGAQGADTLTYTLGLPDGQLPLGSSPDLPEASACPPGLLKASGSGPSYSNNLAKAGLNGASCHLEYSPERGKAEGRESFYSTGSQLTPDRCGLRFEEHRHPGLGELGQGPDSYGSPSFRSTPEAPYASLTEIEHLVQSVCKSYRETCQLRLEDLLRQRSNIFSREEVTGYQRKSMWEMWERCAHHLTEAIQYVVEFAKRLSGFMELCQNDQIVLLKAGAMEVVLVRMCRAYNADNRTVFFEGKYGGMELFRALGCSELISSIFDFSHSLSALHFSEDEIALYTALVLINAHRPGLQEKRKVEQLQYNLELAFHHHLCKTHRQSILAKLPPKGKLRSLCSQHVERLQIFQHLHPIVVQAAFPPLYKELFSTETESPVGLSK
Nuclear receptor subfamily 1 group I member 2 (Rattus norvegicus), sequence (Q9R1A7 whole entry, looked up): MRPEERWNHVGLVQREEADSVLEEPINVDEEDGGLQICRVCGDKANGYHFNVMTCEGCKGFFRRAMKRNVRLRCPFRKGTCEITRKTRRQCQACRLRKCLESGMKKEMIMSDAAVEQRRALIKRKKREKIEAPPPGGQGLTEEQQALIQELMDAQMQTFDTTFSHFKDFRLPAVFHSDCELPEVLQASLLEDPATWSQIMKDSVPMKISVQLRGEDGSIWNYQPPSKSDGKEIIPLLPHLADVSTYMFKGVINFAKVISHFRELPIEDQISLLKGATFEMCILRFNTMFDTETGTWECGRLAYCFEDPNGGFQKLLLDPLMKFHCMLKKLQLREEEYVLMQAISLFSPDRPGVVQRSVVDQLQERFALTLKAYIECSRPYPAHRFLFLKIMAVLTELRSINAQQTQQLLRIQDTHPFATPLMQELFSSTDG
Tumor necrosis factor (Homo sapiens), sequence (P01375 whole entry, looked up): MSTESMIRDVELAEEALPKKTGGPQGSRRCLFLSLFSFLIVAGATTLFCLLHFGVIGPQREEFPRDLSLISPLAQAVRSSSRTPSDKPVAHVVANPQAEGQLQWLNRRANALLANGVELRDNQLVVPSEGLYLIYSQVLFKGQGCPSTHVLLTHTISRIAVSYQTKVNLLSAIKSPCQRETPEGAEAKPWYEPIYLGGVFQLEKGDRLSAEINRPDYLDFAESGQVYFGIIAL

NC(=O)NC(N)=O
inactive: Potency [1] | Potency [2] | Potency [3] | activation [4] 2.56% | max response [5] -2.74% | Potency [6] | outcome [7] | Potency [8] | max response [9] -4.93% | max response [10] -4.97% | Potency [11] | max response [12] -0.329% | outcome [13]

O=C(O)c1ccc(Cl)cc1Cl
inactive: Potency [1] | Potency [2] | Potency [3] | activation [4] -0.705% | max response [5] -5.53% | Potency [6] | outcome [7] | Potency [8] | max response [9] -0.648% | max response [10] 4.16% | Potency [11] | max response [12] 4.22% | outcome [13]

Cc1ccc2ncccc2c1
inactive: Potency [1] | Potency [2] | Potency [3] | activation [4] 3.02% | max response [5] -2.02% | Potency [6] | outcome [7] | Potency [8] | max response [9] 5.85% | max response [10] -3.3% | Potency [11] | max response [12] 2.4% | outcome [13]

C=CCn1c(=O)n(CC=C)c(=O)n(CC=C)c1=O
inactive: Potency [1] | Potency [2] | Potency [3] | activation [4] 0.438% | max response [5] -0.851% | Potency [6] | outcome [7] | Potency [8] | max response [9] -13.5% | max response [10] 8.26% | Potency [11] | max response [12] 4.89% | outcome [13]

O=C(O)c1ccccc1[N+](=O)[O-]
inactive: Potency [1] | Potency [2] | Potency [3] | activation [4] -1.41% | max response [5] -2.24% | Potency [6] | outcome [7] | Potency [8] | max response [9] -13.2% | max response [10] 3.94% | Potency [11] | max response [12] 0.256% | outcome [13]

Cc1ccccc1C(=O)O
inactive: Potency [1] | Potency [2] | Potency [3] | activation [4] 0.336% | max response [5] -0.184% | Potency [6] | outcome [7] | Potency [8] | max response [9] 0.515% | max response [10] -7.38% | Potency [11] | max response [12] -1.94% | outcome [13]

Cc1ccc(C#N)cc1
inactive: Potency [1] | Potency [2] | Potency [3] | activation [4] 2.83% | max response [5] 0.216% | Potency [6] | outcome [7] | Potency [8] | max response [9] 4.38% | max response [10] -2.64% | Potency [11] | max response [12] 3.52% | outcome [13]

Cc1nc2ccc(Cl)cc2[nH]1
inactive: Potency [1] | Potency [2] | Potency [3] | activation [4] 3.58% | max response [5] -1.28% | Potency [6] | outcome [7] | Potency [8] | max response [9] -4.37% | max response [10] 5.07% | Potency [11] | max response [12] -1.68% | outcome [13]

CCOCCO
inactive: Potency [1] | Potency [2] | Potency [3] | activation [4] -0.327% | max response [5] -5.75% | Potency [6] | outcome [7] | Potency [8] | max response [9] 10.2% | max response [10] -0.409% | Potency [11] | max response [12] -4.11% | outcome [13]

OC(CCl)CCl
inactive: Potency [1] | Potency [2] | Potency [3] | activation [4] 0.26% | max response [5] -0.528% | Potency [6] | outcome [7] | Potency [8] | max response [9] 16.1% | max response [10] 5.53% | Potency [11] | max response [12] 0.333% | outcome [13]

CC1CCCO1 (stereo not drawn)
inactive: Potency [1] | Potency [2] | Potency [3] | activation [4] 2.22% | max response [5] 0.088% | Potency [6] | outcome [7] | Potency [8] | max response [9] -3.62% | max response [10] -15.7% | Potency [11] | max response [12] -1.92% | outcome [13]

Cc1ccccc1Br
inactive: Potency [1] | Potency [2] | Potency [3] | activation [4] -0.782% | max response [5] -3.06% | Potency [6] | outcome [7] | Potency [8] | max response [9] -8.12% | max response [10] -0.991% | Potency [11] | max response [12] -1.24% | outcome [13]

CC(C)C(C)C
inactive: Potency [1] | Potency [2] | Potency [3] | activation [4] 1.04% | max response [5] -4.01% | Potency [6] | outcome [7] | Potency [8] | max response [9] -1.72% | max response [10] 2.97% | Potency [11] | max response [12] 9.63% | outcome [13]

C=C(C)C(=O)OC
inactive: Potency [1] | Potency [2] | Potency [3] | activation [4] 0.279% | max response [5] 0.595% | Potency [6] | outcome [7] | Potency [8] | max response [9] 4.29% | max response [10] 0.0882% | Potency [11] | max response [12] 2.17% | outcome [13]

CCC(O)C(C)(C)C (stereo not drawn)
inactive: Potency [1] | Potency [2] | Potency [3] | activation [4] 0.48% | max response [5] -0.805% | Potency [6] | outcome [7] | Potency [8] | max response [9] -4.91% | max response [10] -6.59% | Potency [11] | max response [12] 7.53% | outcome [13]

COc1ccc(OC)cc1
inactive: Potency [1] | Potency [2] | Potency [3] | activation [4] 0.641% | max response [5] -4.92% | Potency [6] | outcome [7] | Potency [8] | max response [9] 4.82% | max response [10] -1.36% | Potency [11] | max response [12] 2.22% | outcome [13]
